Source: PubChem
HDAC3 inhib: inhibitors of human histone deacetylase 3 | O15379 | recombinant HDAC3, fluorogenic peptide/trypsin coupled, fluorescence | inhibition, % at 8.3 µM | 0.15% of 320,000 active; in the data active = inhibition above about 26%, passing the limit was not always enough; inconclusive = no clear call, values can overlap the other calls
Target sequence (O15379 whole entry, looked up): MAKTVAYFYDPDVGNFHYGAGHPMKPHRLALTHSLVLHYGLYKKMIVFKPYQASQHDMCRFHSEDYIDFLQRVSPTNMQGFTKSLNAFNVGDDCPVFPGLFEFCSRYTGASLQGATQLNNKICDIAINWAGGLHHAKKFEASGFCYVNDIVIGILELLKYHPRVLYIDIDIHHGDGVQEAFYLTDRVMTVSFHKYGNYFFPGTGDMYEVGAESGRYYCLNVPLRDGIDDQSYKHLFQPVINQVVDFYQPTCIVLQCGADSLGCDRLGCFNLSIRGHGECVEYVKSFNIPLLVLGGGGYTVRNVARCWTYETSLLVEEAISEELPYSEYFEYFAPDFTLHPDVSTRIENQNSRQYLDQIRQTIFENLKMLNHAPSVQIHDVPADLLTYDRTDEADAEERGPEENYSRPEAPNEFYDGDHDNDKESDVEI
PHOSPHO1 inh: PHOSPHO1 (human) inhibition. Q8TCT1. recombinant PHOSPHO1, absorbance phosphatase assay. inhibition, % at 13.3 µM. 1.1% of 290,000 active. AID 1565; in the data active = inhibition above about 60%
PvdQ acylase: blocks Pseudomonas aeruginosa PvdQ acylase activity. purified PvdQ acylase, fluorescence plate reader. inhibition, % at 10 µM. 0.063% of 340,000 active. AID 488965; in the data active = inhibition above about 30%, passing the limit was not always enough; inconclusive = no clear call, values can overlap the other calls
GASC-1 inh: blocks human GASC-1 demethylase activity. Q9H3R0. GST-JMJD2C(1-420) H3K9me3 demethylation, DELFIA europium. inhibition, % at 2.35 µM. 0.069% of 330,000 active. AID 2099;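 active = more than half of a compound's replicate wells show inhibition beyond 50%, single wells judged on their own value; inconclusive = some, but no more than half, of replicates pass 50% inhibition; inactive = no replicate passes 50% inhibition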;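 note: signal counts dimethyl H3K9 product captured on neutravidin plate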
pCIP destab: lowers stability of the mouse p/CIP coactivator protein; 0.01% of 290,000 active; decrease of EGFP signal, % at 10 µM; F442A p/CIP-EGFP cells, EGFP fluorescence, 16 h;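 active = EGFP signal decrease of at least 30% at 10 µM or well 3 SD below plate mean, unless failing retest; inactive = the rest, including hits failing retest or dose response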
SUMO Mot1 rescue: inhibitors of SUMOylation pathway: yeast Mot1-301 growth rescue; growth rescue, % at 18.8 µM; 1% of 320,000 active; S. cerevisiae Mot1-301 growth rescue, ATP luminescence, 38.5C; percent above DMSO median, 100 means doubled; AID 2716;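 active = every valid replicate shows activation above 250% relative to neutral control wells; inactive = the rest, any valid replicate at or below 250%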
Numbers stand for hits; n = inactive; u = inconclusive; x = no result shown; + = active, no number. Only some compounds are listed: those with a hit (about 2.2% of all), similar ones and a draw of the others.

SMILES	HDAC3 inhib	PHOSPHO1 inh	PvdQ acylase	GASC-1 inh	pCIP destab	SUMO Mot1 rescue
COc1ccc(C)cc1NC(=O)CSc1nnc(COc2ccc(C)cc2)n1Cc1ccco1	x	n	n	n	n	n
CC1CCN(c2oc(-c3ccco3)nc2S(=O)(=O)c2ccccc2)CC1	n	n	n	n	n	n
COc1ccccc1CNC(=O)C(=O)c1cn(CC(=O)N2CCCC2)c2ccccc12	n	62	n	n	n	n
CCOC(=O)c1ccc(OC(=O)CCCCCN=C(N)N)cc1	93	x	n	n	x	n
Cc1ccnc(NC(=O)Cc2ccc([N+](=O)[O-])cc2)c1	n	n	n	n	n	363.6
COc1cccc(-c2nnc(SCC(=O)OC(C)C)n2Cc2ccco2)c1	n	72	n	n	n	n
CCC(C(=O)NCCCN1CCCCCC1)n1nc(C)c2sc3ccccc3c2c1=O (centres undefined)	n	n	n	n	n	n
COc1ccc(C2CC(c3cccs3)=NN2C(=O)CSc2nc(=O)n3cc(C)ccc3n2)cc1 (centres undefined)	n	x	n	n	x	n
COC(=O)/C=C/c1c(C)[nH]c(=O)[nH]c1=O	n	n	n	n	n	n
CCN(CC)S(=O)(=O)c1cccc(-c2nnc(SCCOc3ccccc3)o2)c1	n	n	n	n	n	n
Cc1cc(=O)oc(C)c1C(=O)Nc1cccc2nonc12	n	n	n	n	n	323.7
CC(C)NC(=O)NC(=O)CSc1nnc(COc2ccccc2Cl)o1	n	n	n	n	n	n
COC(=O)CSc1nc2ccccc2o1	n	n	n	n	n	n
O=C1CC(=O)N(Cc2ccco2)C(=S)N1	n	89.2	n	n	n	n
COc1cc(NC(=O)CSc2ncnc3sc4c(c23)CCC(C)C4)c(C(=O)O)cc1OC (centres undefined)	n	n	n	n	n	n
O=C1NN(c2ccccc2)C(=O)C2C1C1C=CC2C12CC2 (centres undefined)	n	n	53	n	n	n
CN1CCN(C(=O)Nc2ccccc2)CC1	n	62.9	n	n	n	n
CCc1cccc(C)c1NC(=O)CN(C)C1=NS(=O)(=O)c2ccccc21	x	x	n	x	x	x
CSCCC(NC(=O)c1ccccc1Cl)C(=O)N(C)CC(=O)Nc1ccc(N2CCOCC2)cc1 (centres undefined)	n	x	n	n	x	n
COc1cccc(C(c2sc3nc(C)nn3c2O)N2CCc3ccccc3C2)c1 (centres undefined)	x	74.4	n	n	n	n
COc1cccc(-c2c(C(=O)N/N=C/c3sccc3C)nnn2-c2nonc2N)c1	n	n	n	n	n	n
O=C(O)c1ccc(/C=C/c2nc3sc4c(c3c(=O)[nH]2)CCC4)cc1	n	n	n	n	n	n
CCc1cc2ccc(C)cc2nc1SCC(=O)NC1CCCC1	n	n	n	n	n	n
Cc1cc(C)cc(NC(=S)NCCN(C2CCCCC2)C2CCCC2)c1	n	n	n	n	n	430.2
C=CCSC1=N/C(=C\C=C\c2ccco2)C(=O)S1	n	69.9	n	n	n	n
SMILES	HDAC3 inhib	PHOSPHO1 inh	PvdQ acylase	GASC-1 inh	pCIP destab	SUMO Mot1 rescue
COc1ccc(-c2nnc(SC3CCOC3=O)n2C2CCCCC2)cc1OC (centres undefined)	n	75	n	n	n	n
COc1ccc(-n2ncc3c2CC(C)(C)CC3NC(=O)CCCN2CCCC2=O)cc1 (centres undefined)	n	n	n	n	n	n
O=C(NCCNc1ccc([N+](=O)[O-])cc1C(F)(F)F)c1ccccc1	x	n	n	52.0	n	n
CC(=O)c1cc2cc(O)ccc2o1	n	88.9	n	n	n	n
O=C(CNC(=S)N(Cc1ccccc1)Cc1cccnc1)N1CCOCC1	n	n	n	n	n	n
CC(CCc1ccccc1)NC(=O)CNC(=O)N1CC(=O)Nc2ccccc21 (centres undefined)	n	n	n	n	n	n
COc1ccc(S(=O)(=O)N(C)C)cc1NC(=O)c1ccc2c(c1)NC(=O)C(C)S2 (centres undefined)	n	x	n	n	x	n
Cc1cccc(Nc2n[nH]c(=S)s2)c1C	n	100	n	n	n	n
CCOC(=O)/C(=N\Nc1ccc(Br)cc1)N1CC(C)OC(C)C1 (centres undefined)	n	n	n	n	n	428
COc1ccc(CNC(=O)CCCNC(=O)c2ccc(Cl)cc2)cc1OC	n	n	n	n	n	n
O=C(NCCNC(=O)c1ccc(Br)o1)c1cccnc1	n	n	n	n	n	n
O=C(Nc1ccc(Cl)cc1)c1ccc2c(c1)OCO2	n	n	n	n	n	n
CCn1cc(CCC(=O)NCCN2CCOCC2)c2ccccc21	n	n	n	n	n	n
S=c1[nH]cc(-c2ccc(Cl)cc2)n1Cc1ccccc1	n	n	n	n	n	n
O=C(c1cn(-c2ccccc2)nc1-c1ccccc1)N1CCOCC1	n	n	n	n	n	n
c1csc(-c2nn3c(C4COc5ccccc5O4)nnc3s2)c1 (centres undefined)	n	69	n	x	n	n
CN1CCN(C(=O)C(N)Cc2ccccc2)CC1 (centres undefined)	n	62.9	n	n	n	n
CCCOc1ccc(N2C(=O)CC(N3CCC(c4nncn4CC)CC3)C2=O)cc1 (centres undefined)	n	n	n	n	n	307
C=CCc1cccc(CNc2c(C)cc(C)cc2C)c1O	n	n	n	n	n	387
CCc1nnc(NC(=O)CSc2nc3cccnc3n2Cc2ccccc2)s1	n	n	n	n	n	305
CCOC(=O)COn1c(=O)c(-c2cccs2)[n+]([O-])c2ccccc21	52.6	n	n	n	n	n
COc1ccc(CC(=O)NCc2n[nH]c(=S)n2-c2cccc(C)c2)cc1	n	n	n	n	n	n
CCCn1c(O)c(N=NC(=O)CNC(=O)c2cccnc2)c2ccccc21	n	n	n	n	n	n
Cc1c(C)n(C(=O)CSc2nccn2C)c2ccccc12	n	61.1	n	n	n	n
Oc1ccc(-c2ccccc2)cc1CN1CCCCCC1	n	n	n	n	n	341
SMILES	HDAC3 inhib	PHOSPHO1 inh	PvdQ acylase	GASC-1 inh	pCIP destab	SUMO Mot1 rescue
O=C(CC1C(=O)NCCN1Cc1ccc(F)cc1)NC1CCCCCCC1 (centres undefined)	n	64.9	n	n	n	n
COc1cccc(N=Cc2nc(-c3ccccc3)oc2OC(C)=O)c1	59.2	n	n	n	n	n
COc1ccccc1C1c2c(C)nn(-c3ccccc3)c2NC(=O)C1NC(=O)c1ccccc1 (centres undefined)	n	n	n	n	n	n
Cc1cc(C(=O)CSc2nnc(-c3ccc(OC(F)F)cc3)o2)c(C)n1Cc1cccs1	n	94.5	n	n	n	n
CCn1c(SCc2nc3ccccc3[nH]2)nnc1-c1ccc(OC)cc1	n	77.9	n	n	n	n
S=c1nc(-c2ccco2)[nH][nH]1	n	98	n	n	n	n
Cc1cccc(C(=O)OCC(=O)N2CCCC2=O)c1[N+](=O)[O-]	n	x	n	n	x	n
O=C1C(Cl)=C(Nc2ccc3cn[nH]c3c2)C(=O)c2ccccc21	n	n	n	n	59.2	n
